Assay results taken from PubChem BioAssay (NCI).
Compounds without any hit were thinned out: in the full panel of roughly 79,000, 15% have a hit. The source made the active and inactive calls. Cut-off read from the data, not from the text of the source: active = growth inhibition above about 70%; inactive = the rest.

Experiment: NCI Yeast Anticancer Drug Screen. Data for the mlh1 strain (AID 171);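 note: 0% = growth of vehicle-treated control cultures of the same strain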
Settings: S. cerevisiae mlh1 strain growth inhibition, active compounds read high
Experimental: Growth inhibition of yeast strains with defined genetic alterations is measured as a screen for potential anti-cancer activity. Selected strains with alterations in DNA damage repair or cell cycle control were exposed to compounds and growth inhibition was measured relative to vehicle treated controls. The strain used in this assay is mlh1

Measured: growth inhibition

Clc1cc(Cc2ccc(N=C/C=C/c3ccccc3)c(Cl)c2)ccc1N=C/C=C\c1ccccc1
inactive: at 1.2 µM -16% | at 3.7 µM -9% | at 11.0 µM -17% | at 33.0 µM -10% | at 100.0 µM 12%

COC(=O)/C=C1/OC(c2ccc(Br)cc2)=C(Br)C1=O
inactive: at 1.2 µM -18% | at 3.7 µM -4% | at 11.0 µM -14% | at 33.0 µM -12% | at 100.0 µM 27%

CN(NC(=O)/C(=C/c1ccc(O)cc1)NC(=O)c1ccccc1)c1ccnc2cc(Cl)ccc12
inactive: at 1.2 µM 1% | at 3.7 µM 4% | at 11.0 µM 21% | at 33.0 µM 64%
active: at 100.0 µM 81%

BrCc1ccccc1C(c1ccccc1)c1ccccc1
inactive: at 1.2 µM 10% | at 3.7 µM 68%
active: at 11.0 µM 97% | at 33.0 µM 97% | at 100.0 µM 96%

CSc1s[s+]c(SC)c1-c1ccccc1
inactive: at 1.2 µM -35% | at 3.7 µM -23% | at 11.0 µM -14% | at 33.0 µM 52% | at 100.0 µM 13%

Clc1c(Cl)c(Cl)c2c(nnn2C2CCCO2)c1Cl (stereo not given)
active: at 100.0 µM 85%
inactive: at 1.2 µM -5% | at 3.7 µM -2% | at 11.0 µM 4% | at 33.0 µM 30%

CCOC(=O)c1csc(Br)n1
inactive: at 1.2 µM 3% | at 3.7 µM -7% | at 11.0 µM 0% | at 33.0 µM 3% | at 100.0 µM 0%

[N-]=[N+]=NC(c1ccccc1)(c1ccccc1)c1ccccc1
active: at 100.0 µM 91%
inactive: at 1.2 µM 6% | at 3.7 µM 10% | at 11.0 µM 13% | at 33.0 µM 42%
